Compound activity deposited in PubChem by several laboratories.
CHT allo act: CHT positive allosteric modulators, primary screen, cell-based, membrane potential dye, choline EC20 | High affinity choline transporter 1 (Homo sapiens), Q9GZV3 | B-score at 10 µM | AID 488977, 2010 | 0.49% of 310,000 active | CHT-expressing cells; hits give high values; LV-AA mutant CHT in HEK293 cells;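 active = initial fluorescence not abnormally high and integrated response B-score, plate-corrected, over 3 SD above library mean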
Target sequence (Q9GZV3 whole entry, looked up): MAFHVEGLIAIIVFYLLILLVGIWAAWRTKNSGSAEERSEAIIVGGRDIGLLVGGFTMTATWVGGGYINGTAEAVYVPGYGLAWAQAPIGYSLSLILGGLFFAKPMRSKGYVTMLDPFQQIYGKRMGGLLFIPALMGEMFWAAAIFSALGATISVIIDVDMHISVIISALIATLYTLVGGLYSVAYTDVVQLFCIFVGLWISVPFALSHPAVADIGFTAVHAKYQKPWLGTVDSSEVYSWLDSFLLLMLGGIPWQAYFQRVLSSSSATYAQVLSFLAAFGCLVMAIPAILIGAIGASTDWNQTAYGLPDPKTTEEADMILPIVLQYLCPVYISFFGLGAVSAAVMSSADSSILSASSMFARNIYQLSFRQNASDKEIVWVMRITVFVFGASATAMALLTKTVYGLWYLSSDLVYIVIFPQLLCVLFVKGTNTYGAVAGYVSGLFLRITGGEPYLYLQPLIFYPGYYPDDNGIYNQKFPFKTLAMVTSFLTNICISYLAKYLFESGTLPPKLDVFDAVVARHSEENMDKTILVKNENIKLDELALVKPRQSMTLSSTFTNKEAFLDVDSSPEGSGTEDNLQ
NALP1 yeast inh: NALP1 inflammasome inhibitors in reconstituted yeast, colorimetric, S. cerevisiae, triplicate retest; S. cerevisiae NALP1/ASC/caspase-1 growth, X-gal OD620, 72 h; inhibition, % at 10 µM; 0.61% of 280,000 active; in the data active = inhibition mostly above about 24%, no sharp cut-off; inactive = mostly below about 32%
Mot1-301 SUMO: yeast Mot1-301 growth rescue at high temperature, primary screen, SUMOylation pathway inhibitor project, S. cerevisiae, ATP luminescence, 38.5C; S. cerevisiae Mot1-301 growth rescue; percent above DMSO median, 100 means doubled; growth rescue, % at 18.8 µM; 1% of 320,000 active; AID 2716, 2010;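 active = every valid replicate shows activation above 250% relative to neutral control wells; inactive = the rest, any valid replicate at or below 250%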
CHT block: inhibitors of human choline transporter CHT | High affinity choline transporter 1 (Homo sapiens), Q9GZV3 | CHT-expressing cells, membrane potential dye, choline response; hits give low values | B-score at 10 µM | 0.86% of 310,000 active | AID 488975, 2010;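 active = B-score over 3 SD under the library average, and starting fluorescence ratio not unusually high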;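 note: choline stimulus applied at its EC90 after an EC20 pre-addition; B-score computed on integrated fluorescence ratio after choline addition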
NALP3 yeast inh: NALP3 inflammasome inhibitors in reconstituted yeast, primary screen, luminescence, uHTS; Yeast reconstituted NLRP3/ASC/caspase-1, beta-gal luminescence, 24 h; inhibition, % at 10 µM; 0.39% of 330,000 active;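 active = inhibition of 50% or more; inactive = inhibition below 50%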
A1 inh: caspase 3/7 activation in MEF A1-2A-BIM cells, primary screen, A1 inhibitor project, cell-based, luminescence, HTS; Caspase-Glo 3/7 luminescence, 3 h; percent of clofoctol response, vehicle zero; caspase activation, % (concentration not given with the values); 0.066% of 330,000 active;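 active = over half of replicate activation scores above 10%, or exactly half above 10 with the replicate mean above 10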
Hits are given with their value. The list is not random: actives were taken first. Their share in the collection is about 3%.

Results for O=C(CC(Sc1ccc(Br)cc1)C(=O)O)c1ccc(Br)cc1 (centres undefined) ?
CHT allo act: inactive; NALP1 yeast inh: inactive; Mot1-301 SUMO: inactive; CHT block: -7; NALP3 yeast inh: inactive; A1 inh: inactive

How did CS(=O)(=O)N(CC(=O)NCCSCc1ccccc1)c1ccccc1F do in these assays?
CHT allo act: inactive; NALP1 yeast inh: inactive; Mot1-301 SUMO: inactive; CHT block: inactive; NALP3 yeast inh: inactive; A1 inh: inactive

Results for O=c1c2ccccc2nc2n1C(CSc1ccc(Br)cc1)CN2 (centres undefined) ?
CHT allo act: inactive; NALP1 yeast inh: 30.9; Mot1-301 SUMO: inactive; CHT block: inactive; NALP3 yeast inh: inactive; A1 inh: inactive

How did Cc1ccc(NC(=O)Cc2cc(C(=O)O)c3ccccc3n2)c(C)c1 do in these assays?
CHT allo act: inactive; NALP1 yeast inh: inactive; Mot1-301 SUMO: inactive; CHT block: inactive; NALP3 yeast inh: inactive; A1 inh: inactive

How did CCN(CC)CCNC(=O)c1ccc2c(=O)n(C3CCCC3)c(=S)[nH]c2c1 do in these assays?
CHT allo act: inactive; NALP1 yeast inh: inactive; Mot1-301 SUMO: inactive; CHT block: -15; NALP3 yeast inh: inactive; A1 inh: inactive

What do the screens show for `[N-]=[N+]=NC[C@H](Cc1ccccc1)N1CC[C@@H](OCc2ccccc2)CCC1=O`?
CHT allo act: inactive; NALP1 yeast inh: inactive; Mot1-301 SUMO: inactive; CHT block: inactive; NALP3 yeast inh: inactive; A1 inh: inactive

Results for Cn1c(CSc2nc3ccccc3s2)n[nH]c1=S ?
CHT allo act: inactive; NALP1 yeast inh: inactive; Mot1-301 SUMO: inactive; CHT block: inactive; NALP3 yeast inh: inactive; A1 inh: inactive

What do the screens show for `CCCCC(=O)NNC(=O)N1c2ccccc2Sc2ccccc21`?
CHT allo act: inactive; NALP1 yeast inh: inactive; Mot1-301 SUMO: inactive; CHT block: inactive; NALP3 yeast inh: inactive; A1 inh: inactive

What do the screens show for `OCCNc1nc(Nc2ccc(Cl)cc2)nc(N2CCCC2)n1`?
CHT allo act: inactive; Mot1-301 SUMO: inactive; CHT block: inactive; NALP3 yeast inh: inactive; A1 inh: inactive

Results for O=[N+]([O-])c1cc2cccnc2c2ncccc12 ?
CHT allo act: 7; NALP1 yeast inh: inactive; Mot1-301 SUMO: inactive; CHT block: inactive; NALP3 yeast inh: inactive; A1 inh: inactive

Results for COC(=O)C1(c2ccccc2)NC(c2ccc(O)cc2)C2C(=O)N(c3ccc4c(c3)OCO4)C(=O)C21 (centres undefined) ?
CHT allo act: inactive; Mot1-301 SUMO: 260; CHT block: inactive; NALP3 yeast inh: inactive; A1 inh: inactive

How did Cc1cccc(N(C(=O)c2snc(C(N)=O)c2N)C(C(=O)NCC2CCCO2)c2ccc3ncccc3c2)c1 (centres undefined) do in these assays?
CHT allo act: inactive; NALP1 yeast inh: inactive; Mot1-301 SUMO: inactive; CHT block: inactive; NALP3 yeast inh: inactive; A1 inh: inactive

What do the screens show for `COc1ccccc1CN1CCN(Cc2nc(-c3cccs3)no2)CC1`?
CHT allo act: inactive; NALP1 yeast inh: 22; Mot1-301 SUMO: inactive; CHT block: inactive; NALP3 yeast inh: inactive; A1 inh: inactive

How did COc1ccccc1NS(=O)(=O)c1cc(NC(=O)C2CCCO2)ccc1C (centres undefined) do in these assays?
Mot1-301 SUMO: inactive; NALP3 yeast inh: inactive; A1 inh: inactive

What do the screens show for `O=C(C1CCC(CNc2c(N3CCCCC3)c(=O)c2=O)CC1)N1CCCCC1` (centres undefined)?
CHT allo act: inactive; NALP1 yeast inh: inactive; Mot1-301 SUMO: inactive; CHT block: inactive; NALP3 yeast inh: inactive; A1 inh: inactive

Results for NC(=O)c1ccccc1NC(=O)CN1CCOCC1 ?
CHT allo act: inactive; NALP1 yeast inh: inactive; Mot1-301 SUMO: inactive; CHT block: inactive; NALP3 yeast inh: inactive

What do the screens show for `Nc1cc(N2CCCC2)c(Cl)cc1[N+](=O)[O-]`?
CHT allo act: inactive; NALP1 yeast inh: inactive; Mot1-301 SUMO: 307; CHT block: inactive; NALP3 yeast inh: inactive; A1 inh: inactive

Results for CCOC(=O)COc1nc(-c2ccco2)cc(-c2ccco2)c1C#N ?
CHT allo act: inactive; Mot1-301 SUMO: inactive; CHT block: inactive; NALP3 yeast inh: inactive; A1 inh: inactive

How did CC1(OC(=O)CCc2ccccc2)C(=O)C=C2C=C3CCCN3C=C2C1=O (centres undefined) do in these assays?
CHT allo act: inactive; Mot1-301 SUMO: inactive; CHT block: inactive; NALP3 yeast inh: inactive; A1 inh: inactive

Results for CCN(CC)CCCN(Cc1cc2ccc(C)c(C)c2[nH]c1=O)C(=O)NC1CCCCC1 ?
CHT allo act: inactive; NALP1 yeast inh: 23; Mot1-301 SUMO: inactive; CHT block: inactive; NALP3 yeast inh: inactive; A1 inh: inactive

How did O=C(Nc1ccccc1N1CCCCC1)c1ccc(Cl)cc1 do in these assays?
CHT allo act: inactive; NALP1 yeast inh: inactive; Mot1-301 SUMO: inactive; CHT block: inactive; NALP3 yeast inh: inactive; A1 inh: 7.3

What do the screens show for `CCN(CC)CCCNC(=O)c1cn(CCOC)c(=O)c2c1c1ccccc1n2C`?
CHT allo act: inactive; NALP1 yeast inh: 31; Mot1-301 SUMO: inactive; CHT block: inactive; NALP3 yeast inh: inactive; A1 inh: inactive

How did CCOC(=O)c1c(NC(C)=O)sc2c(OCC(O)CNC(C)(C)C)c(Br)ccc12 (centres undefined) do in these assays?
CHT allo act: inactive; NALP1 yeast inh: 26; Mot1-301 SUMO: inactive; CHT block: inactive; NALP3 yeast inh: inactive; A1 inh: inactive

What do the screens show for `COc1ccc(C(C)=O)cc1Cn1cnc2c(cnn2C)c1=O`?
CHT allo act: inactive; NALP1 yeast inh: inactive; Mot1-301 SUMO: inactive; CHT block: inactive; NALP3 yeast inh: inactive; A1 inh: inactive

Results for C#CCOCCOCCOCCNc1nc(N2CCN(C(=O)[C@H](CC(N)=O)n3cc(C(N)[C@H](C)CC)nn3)CC2)nc(N2CCN(C(=O)[C@H](CC(N)=O)n3cc(C(N)[C@@H](C)CC)nn3)CC2)n1 (some centres undefined) ?
Mot1-301 SUMO: inactive; NALP3 yeast inh: inactive; A1 inh: inactive

How did Cc1ccc(CN2CCN(Cc3ccc4cc(F)ccc4n3)CC2CCO)o1 (centres undefined) do in these assays?
CHT allo act: inactive; NALP1 yeast inh: inactive; Mot1-301 SUMO: inactive; CHT block: inactive; NALP3 yeast inh: inactive; A1 inh: inactive

Results for CC(Oc1ccc2cc(-c3ccccc3)c(=O)oc2c1)C(=O)NCC1CCC(C(=O)O)CC1 (centres undefined) ?
CHT allo act: inactive; NALP1 yeast inh: inactive; Mot1-301 SUMO: 743; CHT block: inactive; NALP3 yeast inh: inactive; A1 inh: inactive

What do the screens show for `COc1ccc(S(=O)(=O)N2CCCC(C(=O)NC3CCCCC3)C2)cc1` (centres undefined)?
CHT allo act: inactive; NALP1 yeast inh: 34; Mot1-301 SUMO: inactive; CHT block: inactive; NALP3 yeast inh: inactive; A1 inh: inactive
